About 7,900 targets were measured; listed, in parts, are those with a hit and a random draw of the rest. About 0.6% of all pairs of compound and target were hits.
Assays:
Assay in all cases: log2 fold change, soluble protein after heating vs DMSO (PISA); higher = thermal stabilisation; K562 cells, 10 uM, 30 min; active = over 0.2 and 3.5 SD of the protein, either way, in both replicates (recomputed)
filanesib = compound: CON(C)C(=O)N1N=C(c2cc(F)ccc2F)S[C@@]1(CCCN)c1ccccc1 [filanesib]
Outline: (§1)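 K562 cells at 2×10^6 cells/mL were treated with 10 μM compound for 30 min. Aliquots were heated for 3 min across 48°C-58°C, pooled, and extracted in PBS with 0.5% NP-40 at 4°C; soluble protein was the supernatant after 21,000xg for 90 min. Soluble protein was quantified by TMTpro 16plex LC-MS/MS with channel sums equalised, and reported as log2 fold change in thermal stability against DMSO controls, with values from duplicates.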

idasanutlin = compound: COc1cc(C(=O)O)ccc1NC(=O)[C@@H]1N[C@@H](CC(C)(C)C)[C@](C#N)(c2ccc(Cl)cc2F)[C@H]1c1cccc(Cl)c1F [idasanutlin]
Outline: as §1

[1] = compound: COC1=CC=C(C=C1)CN2C=CC3=C2C=C(C=C3)C(=O)NO
Outline: as §1

zotarolimus = compound: CO[C@H]1C[C@@H]2CC[C@@H](C)[C@@](O)(O2)C(=O)C(=O)N2CCCC[C@H]2C(=O)O[C@H]([C@H](C)C[C@@H]2CC[C@H](n3cnnn3)[C@H](OC)C2)CC(=O)[C@H](C)/C=C(\C)[C@@H](O)[C@@H](OC)C(=O)[C@H](C)C[C@H](C)/C=C/C=C/C=C/1C [zotarolimus]
Outline: as §1

[2] = compound: COc1cc2nc(-c3cc(F)ccc3O)nc(N[C@@H]3CNC[C@H]3C(C)(C)O)c2cc1OC
Outline: as §1

gefitinib = compound: COc1cc2ncnc(Nc3ccc(F)c(Cl)c3)c2cc1OCCCN1CCOCC1 [gefitinib]
Outline: as §1

lapatinib = compound: CS(=O)(=O)CCNCc1ccc(-c2ccc3ncnc(Nc4ccc(OCc5cccc(F)c5)c(Cl)c4)c3c2)o1 [lapatinib]
Outline: as §1

pictilisib = compound: CS(=O)(=O)N1CCN(Cc2cc3nc(-c4cccc5[nH]ncc45)nc(N4CCOCC4)c3s2)CC1 [pictilisib]
Outline: as §1

alisertib = compound: COc1cc(Nc2ncc3c(n2)-c2ccc(Cl)cc2C(c2c(F)cccc2OC)=NC3)ccc1C(=O)O [alisertib]
Outline: as §1

[3] = compound: COc1cccc2cc(-c3nc([C@H]4CC[C@H](C(=O)O)CC4)n4ncnc(N)c34)[nH]c12
Outline: as §1

Measured: log2 fold change

RPS3A (UniProt D6R9B6)
inactive: filanesib 0.228 | idasanutlin 0.079

SAMD4B (UniProt Q5PRF9)
Chain of UniProt Q5PRF9 (Q5PRF9 whole entry, looked up): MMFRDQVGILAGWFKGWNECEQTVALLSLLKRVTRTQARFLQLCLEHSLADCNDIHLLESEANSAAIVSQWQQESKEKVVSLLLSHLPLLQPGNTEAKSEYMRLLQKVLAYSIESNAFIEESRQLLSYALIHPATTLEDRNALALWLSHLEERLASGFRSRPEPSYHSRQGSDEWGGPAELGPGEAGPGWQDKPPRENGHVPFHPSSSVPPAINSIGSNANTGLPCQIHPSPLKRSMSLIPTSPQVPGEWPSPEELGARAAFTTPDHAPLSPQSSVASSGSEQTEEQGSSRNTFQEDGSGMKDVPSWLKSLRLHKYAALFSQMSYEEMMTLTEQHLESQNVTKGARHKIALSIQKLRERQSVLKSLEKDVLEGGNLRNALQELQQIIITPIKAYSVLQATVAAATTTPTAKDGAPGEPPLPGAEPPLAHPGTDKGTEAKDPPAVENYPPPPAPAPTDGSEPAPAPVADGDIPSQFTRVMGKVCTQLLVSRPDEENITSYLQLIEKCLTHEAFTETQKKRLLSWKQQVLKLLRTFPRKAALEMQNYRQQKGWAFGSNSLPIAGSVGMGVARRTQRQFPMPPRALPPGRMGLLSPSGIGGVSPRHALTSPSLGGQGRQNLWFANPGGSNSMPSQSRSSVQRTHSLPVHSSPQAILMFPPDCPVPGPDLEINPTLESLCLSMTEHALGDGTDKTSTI
inactive: [1] 0.075 | filanesib 0.139 | zotarolimus 0.072 | [2] 0.14 | gefitinib 0.146 | lapatinib -0.036 | pictilisib -0.044

SEMG2 (UniProt Q02383)
Chain of UniProt Q02383 (Q02383 whole entry, looked up): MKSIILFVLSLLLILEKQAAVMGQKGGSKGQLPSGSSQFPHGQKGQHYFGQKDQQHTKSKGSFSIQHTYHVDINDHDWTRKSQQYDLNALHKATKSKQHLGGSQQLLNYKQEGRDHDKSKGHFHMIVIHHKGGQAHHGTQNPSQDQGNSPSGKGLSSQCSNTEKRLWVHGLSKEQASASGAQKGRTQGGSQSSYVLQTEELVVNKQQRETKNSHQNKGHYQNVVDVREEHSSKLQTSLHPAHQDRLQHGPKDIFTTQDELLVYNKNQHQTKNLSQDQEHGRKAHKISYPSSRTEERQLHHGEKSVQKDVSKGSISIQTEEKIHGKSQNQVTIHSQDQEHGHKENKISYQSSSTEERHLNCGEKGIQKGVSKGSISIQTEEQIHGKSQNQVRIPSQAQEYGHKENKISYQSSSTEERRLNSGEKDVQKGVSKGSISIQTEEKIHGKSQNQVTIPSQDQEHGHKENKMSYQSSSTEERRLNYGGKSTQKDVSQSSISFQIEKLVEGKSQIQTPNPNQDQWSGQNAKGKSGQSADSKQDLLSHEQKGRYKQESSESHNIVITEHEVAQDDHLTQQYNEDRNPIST
inactive: filanesib -0.002 | zotarolimus -0.021 | idasanutlin -0.135 | alisertib 0.005 | gefitinib -0.008 | [3] 0.063 | pictilisib -0.021

RICTOR isoform 3 (UniProt Q6R327)
Chain of UniProt Q6R327 (Q6R327 whole entry, looked up): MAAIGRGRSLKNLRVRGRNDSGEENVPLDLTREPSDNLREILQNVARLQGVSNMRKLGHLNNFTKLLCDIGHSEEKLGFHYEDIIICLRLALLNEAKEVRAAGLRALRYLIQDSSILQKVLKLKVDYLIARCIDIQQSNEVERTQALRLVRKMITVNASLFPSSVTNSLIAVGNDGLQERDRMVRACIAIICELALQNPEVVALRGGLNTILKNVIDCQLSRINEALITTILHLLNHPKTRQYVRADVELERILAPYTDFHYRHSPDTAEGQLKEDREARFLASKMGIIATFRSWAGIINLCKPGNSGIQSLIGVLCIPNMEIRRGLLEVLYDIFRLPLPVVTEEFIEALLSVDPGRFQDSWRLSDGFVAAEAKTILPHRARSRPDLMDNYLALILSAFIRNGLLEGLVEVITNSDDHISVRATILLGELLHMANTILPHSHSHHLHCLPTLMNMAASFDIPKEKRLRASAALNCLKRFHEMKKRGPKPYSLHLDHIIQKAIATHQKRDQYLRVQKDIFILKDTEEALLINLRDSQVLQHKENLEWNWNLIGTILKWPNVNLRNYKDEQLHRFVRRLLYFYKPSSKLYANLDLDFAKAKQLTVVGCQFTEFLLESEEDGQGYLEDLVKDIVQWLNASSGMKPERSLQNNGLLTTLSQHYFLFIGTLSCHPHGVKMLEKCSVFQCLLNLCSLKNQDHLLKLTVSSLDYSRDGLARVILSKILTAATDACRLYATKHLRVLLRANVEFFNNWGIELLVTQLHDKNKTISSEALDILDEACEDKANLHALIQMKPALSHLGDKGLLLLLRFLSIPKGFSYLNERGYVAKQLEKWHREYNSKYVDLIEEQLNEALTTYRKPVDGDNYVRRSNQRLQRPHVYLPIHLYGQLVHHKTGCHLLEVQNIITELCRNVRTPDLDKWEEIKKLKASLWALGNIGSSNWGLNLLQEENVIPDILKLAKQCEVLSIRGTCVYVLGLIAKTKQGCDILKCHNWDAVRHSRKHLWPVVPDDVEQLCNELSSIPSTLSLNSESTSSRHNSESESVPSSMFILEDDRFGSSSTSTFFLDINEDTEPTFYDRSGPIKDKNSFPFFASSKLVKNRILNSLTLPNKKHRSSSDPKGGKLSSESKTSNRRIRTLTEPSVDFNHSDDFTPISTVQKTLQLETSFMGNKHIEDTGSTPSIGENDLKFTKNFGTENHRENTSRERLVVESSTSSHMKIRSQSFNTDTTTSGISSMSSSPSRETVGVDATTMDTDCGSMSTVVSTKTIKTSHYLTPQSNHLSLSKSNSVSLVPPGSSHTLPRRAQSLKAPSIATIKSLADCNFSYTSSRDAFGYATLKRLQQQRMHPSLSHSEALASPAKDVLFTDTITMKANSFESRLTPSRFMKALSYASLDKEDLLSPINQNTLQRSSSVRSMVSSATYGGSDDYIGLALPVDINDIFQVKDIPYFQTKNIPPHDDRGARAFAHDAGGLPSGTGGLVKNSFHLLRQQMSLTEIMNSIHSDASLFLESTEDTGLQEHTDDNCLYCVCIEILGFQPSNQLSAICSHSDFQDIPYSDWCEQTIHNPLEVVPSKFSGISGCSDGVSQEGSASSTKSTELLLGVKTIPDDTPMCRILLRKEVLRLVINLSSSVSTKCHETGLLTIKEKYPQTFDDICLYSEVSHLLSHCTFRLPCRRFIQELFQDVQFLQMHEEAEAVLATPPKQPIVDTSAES
inactive: filanesib -0.028 | idasanutlin -0.066 | [2] 0.003 | gefitinib 0.059 | lapatinib 0.186 | pictilisib -0.062

RPS3 (UniProt E9PJN9)
inactive: pictilisib 0.129

SAFB2 (UniProt K7EQU4)
inactive: [1] 0.115 | gefitinib -0.126

RNF26 (UniProt Q9BY78)
inactive: pictilisib 0.065

ROMO1 (UniProt P60602)
Chain of UniProt P60602 (P60602 whole entry, looked up): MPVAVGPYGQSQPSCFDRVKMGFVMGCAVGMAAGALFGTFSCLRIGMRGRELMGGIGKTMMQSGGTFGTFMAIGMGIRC
inactive: filanesib -0.024 | zotarolimus -0.069 | idasanutlin 0.044 | alisertib 0.005 | [2] -0.024 | gefitinib 0.034 | [3] 0.033 | lapatinib -0.079 | pictilisib 0.035

SCYL3 isoform 2 (UniProt Q8IZE3)
Chain of UniProt Q8IZE3 (Q8IZE3 whole entry, looked up): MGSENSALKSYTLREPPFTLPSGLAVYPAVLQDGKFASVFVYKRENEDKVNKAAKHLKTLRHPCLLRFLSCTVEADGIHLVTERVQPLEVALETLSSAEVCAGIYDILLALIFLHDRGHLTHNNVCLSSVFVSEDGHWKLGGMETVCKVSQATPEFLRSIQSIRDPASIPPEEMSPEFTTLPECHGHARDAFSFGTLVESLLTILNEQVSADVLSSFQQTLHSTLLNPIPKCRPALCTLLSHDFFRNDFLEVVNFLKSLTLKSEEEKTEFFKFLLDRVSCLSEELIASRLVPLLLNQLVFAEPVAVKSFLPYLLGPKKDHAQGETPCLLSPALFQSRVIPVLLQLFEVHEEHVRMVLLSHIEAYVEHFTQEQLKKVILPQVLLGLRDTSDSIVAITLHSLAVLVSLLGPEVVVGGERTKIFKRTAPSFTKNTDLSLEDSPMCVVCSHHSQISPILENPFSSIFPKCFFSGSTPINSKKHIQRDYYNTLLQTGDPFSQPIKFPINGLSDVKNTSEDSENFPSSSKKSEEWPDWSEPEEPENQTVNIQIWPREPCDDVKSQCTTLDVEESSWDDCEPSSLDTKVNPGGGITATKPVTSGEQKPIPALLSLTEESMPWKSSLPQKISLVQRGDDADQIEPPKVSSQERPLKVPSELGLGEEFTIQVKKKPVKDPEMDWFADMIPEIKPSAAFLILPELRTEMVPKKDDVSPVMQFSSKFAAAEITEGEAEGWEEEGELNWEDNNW
inactive: [1] 0.017 | zotarolimus 0.008 | idasanutlin -0.117 | alisertib 0.063 | [2] 0.039 | gefitinib 0.063 | [3] 0.032 | lapatinib -0.084 | pictilisib 0.018

RNF41 (UniProt Q9H4P4)
inactive: idasanutlin -0.031

RAB3D (UniProt O95716)
inactive: zotarolimus -0.08 | idasanutlin 0.026 | alisertib 0.007 | [2] 0.002 | gefitinib 0.243 | [3] -0.07 | lapatinib 0.002 | pictilisib -0.153

RBM48 isoform 2 (UniProt Q5RL73)
Chain of UniProt Q5RL73 (Q5RL73 whole entry, looked up): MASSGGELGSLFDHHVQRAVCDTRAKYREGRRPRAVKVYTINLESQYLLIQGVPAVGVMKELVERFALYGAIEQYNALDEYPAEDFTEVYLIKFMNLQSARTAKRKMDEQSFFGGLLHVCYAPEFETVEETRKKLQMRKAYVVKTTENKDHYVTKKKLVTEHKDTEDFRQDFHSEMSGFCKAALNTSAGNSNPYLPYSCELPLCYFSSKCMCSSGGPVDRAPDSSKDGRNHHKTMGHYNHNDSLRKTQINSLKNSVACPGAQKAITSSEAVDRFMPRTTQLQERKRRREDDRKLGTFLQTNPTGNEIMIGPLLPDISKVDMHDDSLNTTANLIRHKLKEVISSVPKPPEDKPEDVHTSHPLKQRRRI
inactive: [1] -0.046 | filanesib -0.049 | zotarolimus -0.076 | idasanutlin 0.04 | [2] -0.046 | gefitinib -0.024 | lapatinib 0.011 | pictilisib -0.083

RUNX1 isoform 8 (UniProt Q01196)
Chain of UniProt Q01196 (Q01196 whole entry, looked up): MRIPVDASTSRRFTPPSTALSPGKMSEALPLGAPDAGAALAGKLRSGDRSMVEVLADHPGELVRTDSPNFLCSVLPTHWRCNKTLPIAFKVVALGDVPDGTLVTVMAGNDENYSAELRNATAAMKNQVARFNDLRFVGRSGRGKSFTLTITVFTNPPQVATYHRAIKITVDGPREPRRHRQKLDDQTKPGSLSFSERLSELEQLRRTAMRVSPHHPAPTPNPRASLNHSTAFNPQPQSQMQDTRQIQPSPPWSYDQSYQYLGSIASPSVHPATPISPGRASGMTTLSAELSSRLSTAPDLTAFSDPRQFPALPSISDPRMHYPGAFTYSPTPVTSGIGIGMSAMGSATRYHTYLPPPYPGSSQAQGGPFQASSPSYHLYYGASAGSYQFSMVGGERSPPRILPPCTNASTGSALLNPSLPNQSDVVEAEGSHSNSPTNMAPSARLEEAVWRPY
inactive: [1] -0.055 | filanesib -0.084 | idasanutlin 0.075 | alisertib -0.292 | [2] 0.053 | gefitinib -0.074 | [3] -0.011 | lapatinib -0.001 | pictilisib 0.24

S100A10 (UniProt P60903)
inactive: filanesib -0.143 | zotarolimus -0.045 | idasanutlin 0.165 | [2] 0.093 | gefitinib 0.305 | lapatinib 0.01 | pictilisib -0.056

RRP36 (UniProt Q96EU6)
inactive: filanesib 0.372 | zotarolimus -0.054 | idasanutlin 0.203 | alisertib -0.217 | [2] 0.01 | gefitinib -0.042 | [3] -0.268 | lapatinib 0.088 | pictilisib -0.181

RMDN2 isoform 2 (UniProt Q96LZ7)
inactive: [1] 0.008 | alisertib 0.389 | gefitinib -0.418 | [3] 0.191

SCAMP2 (UniProt O15127)
Chain of UniProt O15127 (O15127 whole entry, looked up): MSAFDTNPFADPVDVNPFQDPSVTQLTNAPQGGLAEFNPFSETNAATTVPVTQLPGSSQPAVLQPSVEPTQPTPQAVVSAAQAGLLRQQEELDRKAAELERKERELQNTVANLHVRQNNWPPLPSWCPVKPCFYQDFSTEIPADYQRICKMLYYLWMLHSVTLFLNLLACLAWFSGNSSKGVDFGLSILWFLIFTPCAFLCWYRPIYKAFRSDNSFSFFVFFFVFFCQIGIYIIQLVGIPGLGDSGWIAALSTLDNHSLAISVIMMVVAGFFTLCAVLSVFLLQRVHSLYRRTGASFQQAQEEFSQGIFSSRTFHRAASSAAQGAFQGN
inactive: filanesib 0.036 | zotarolimus 0.171 | idasanutlin -0.1 | alisertib -0.087 | [2] -0.035 | gefitinib 0.036 | [3] 0.042 | lapatinib 0.009 | pictilisib 0.199

From the supplement of paper PMC10849652
